Reference: ChEMBL document CHEMBL2218924, “A broad activity screen in support of a chemogenomic map for kinase signalling research and drug discovery” (Biochem J, 2013)

Experiments:
[1] = molecular target: MAP kinase-activated protein kinase 2 (Homo sapiens) (UniProt P49137); settings: at 10 µM
[2] = molecular target: MAP kinase-activated protein kinase 3 (Homo sapiens) (UniProt Q16644); settings: at 10 µM
[3] = molecular target: Serine/threonine-protein kinase MARK1 (Homo sapiens) (UniProt Q9P0L2); settings: at 1 µM
[4] = molecular target: Serine/threonine-protein kinase MARK1 (Homo sapiens) (UniProt Q9P0L2); settings: at 10 µM
[5] = molecular target: Dual specificity mitogen-activated protein kinase kinase 1 (Homo sapiens) (UniProt Q02750); settings: at 1 µM
[6] = molecular target: Dual specificity mitogen-activated protein kinase kinase 1 (Homo sapiens) (UniProt Q02750); settings: at 10 µM
[7] = molecular target: Maternal embryonic leucine zipper kinase (Homo sapiens) (UniProt Q14680); settings: at 1 µM
[8] = molecular target: Maternal embryonic leucine zipper kinase (Homo sapiens) (UniProt Q14680); settings: at 10 µM
[9] = molecular target: Misshapen-like kinase 1 (Homo sapiens) (UniProt Q8N4C8); settings: at 1 µM
[10] = molecular target: Misshapen-like kinase 1 (Homo sapiens) (UniProt Q8N4C8); settings: at 10 µM
[11] = molecular target: T1, Dual specificity mitogen-activated protein kinase kinase 6 (Homo sapiens) (UniProt P52564); settings: at 1 µM
T1 sequence (whole entry): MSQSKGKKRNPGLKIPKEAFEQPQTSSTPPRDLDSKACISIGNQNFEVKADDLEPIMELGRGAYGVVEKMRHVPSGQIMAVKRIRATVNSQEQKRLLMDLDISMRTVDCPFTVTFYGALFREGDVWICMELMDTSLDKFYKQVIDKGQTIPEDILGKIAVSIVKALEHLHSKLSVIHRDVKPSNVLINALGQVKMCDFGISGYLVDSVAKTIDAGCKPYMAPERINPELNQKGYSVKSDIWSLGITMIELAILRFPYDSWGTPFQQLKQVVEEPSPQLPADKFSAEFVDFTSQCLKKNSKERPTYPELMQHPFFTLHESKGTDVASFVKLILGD

[12] = molecular target: T1, Dual specificity mitogen-activated protein kinase kinase 6 (Homo sapiens); settings: at 10 µM
[13] = molecular target: T2, Dual specificity mitogen-activated protein kinase kinase 7 (Homo sapiens) (UniProt O14733); settings: at 1 µM
T2 sequence (whole entry): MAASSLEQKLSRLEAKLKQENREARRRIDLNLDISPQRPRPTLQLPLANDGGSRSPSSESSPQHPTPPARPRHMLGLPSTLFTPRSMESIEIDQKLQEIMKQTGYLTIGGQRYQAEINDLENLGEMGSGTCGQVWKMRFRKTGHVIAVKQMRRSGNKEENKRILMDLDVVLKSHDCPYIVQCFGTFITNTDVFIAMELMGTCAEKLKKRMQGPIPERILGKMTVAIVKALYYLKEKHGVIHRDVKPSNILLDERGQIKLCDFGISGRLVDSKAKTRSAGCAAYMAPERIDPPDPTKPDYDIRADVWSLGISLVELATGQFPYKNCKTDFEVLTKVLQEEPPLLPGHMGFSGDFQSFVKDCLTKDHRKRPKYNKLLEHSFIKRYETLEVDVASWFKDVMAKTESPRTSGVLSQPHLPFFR

[14] = molecular target: T2, Dual specificity mitogen-activated protein kinase kinase 7 (Homo sapiens); settings: at 10 µM
[15] = molecular target: Myosin light chain kinase, smooth muscle (Homo sapiens) (UniProt Q15746); settings: at 1 µM
[16] = molecular target: Myosin light chain kinase, smooth muscle (Homo sapiens) (UniProt Q15746); settings: at 10 µM
[17] = molecular target: Mitogen-activated protein kinase kinase kinase 9 (Homo sapiens) (UniProt P80192); settings: at 1 µM
[18] = molecular target: Mitogen-activated protein kinase kinase kinase 9 (Homo sapiens) (UniProt P80192); settings: at 10 µM
[19] = molecular target: Serine/threonine-protein kinase MRCK alpha (Homo sapiens) (UniProt Q5VT25); settings: at 1 µM
[20] = molecular target: Serine/threonine-protein kinase MRCK alpha (Homo sapiens) (UniProt Q5VT25); settings: at 10 µM

Myosin light chain kinase, smooth muscle (Homo sapiens), sequence (Q15746 whole entry): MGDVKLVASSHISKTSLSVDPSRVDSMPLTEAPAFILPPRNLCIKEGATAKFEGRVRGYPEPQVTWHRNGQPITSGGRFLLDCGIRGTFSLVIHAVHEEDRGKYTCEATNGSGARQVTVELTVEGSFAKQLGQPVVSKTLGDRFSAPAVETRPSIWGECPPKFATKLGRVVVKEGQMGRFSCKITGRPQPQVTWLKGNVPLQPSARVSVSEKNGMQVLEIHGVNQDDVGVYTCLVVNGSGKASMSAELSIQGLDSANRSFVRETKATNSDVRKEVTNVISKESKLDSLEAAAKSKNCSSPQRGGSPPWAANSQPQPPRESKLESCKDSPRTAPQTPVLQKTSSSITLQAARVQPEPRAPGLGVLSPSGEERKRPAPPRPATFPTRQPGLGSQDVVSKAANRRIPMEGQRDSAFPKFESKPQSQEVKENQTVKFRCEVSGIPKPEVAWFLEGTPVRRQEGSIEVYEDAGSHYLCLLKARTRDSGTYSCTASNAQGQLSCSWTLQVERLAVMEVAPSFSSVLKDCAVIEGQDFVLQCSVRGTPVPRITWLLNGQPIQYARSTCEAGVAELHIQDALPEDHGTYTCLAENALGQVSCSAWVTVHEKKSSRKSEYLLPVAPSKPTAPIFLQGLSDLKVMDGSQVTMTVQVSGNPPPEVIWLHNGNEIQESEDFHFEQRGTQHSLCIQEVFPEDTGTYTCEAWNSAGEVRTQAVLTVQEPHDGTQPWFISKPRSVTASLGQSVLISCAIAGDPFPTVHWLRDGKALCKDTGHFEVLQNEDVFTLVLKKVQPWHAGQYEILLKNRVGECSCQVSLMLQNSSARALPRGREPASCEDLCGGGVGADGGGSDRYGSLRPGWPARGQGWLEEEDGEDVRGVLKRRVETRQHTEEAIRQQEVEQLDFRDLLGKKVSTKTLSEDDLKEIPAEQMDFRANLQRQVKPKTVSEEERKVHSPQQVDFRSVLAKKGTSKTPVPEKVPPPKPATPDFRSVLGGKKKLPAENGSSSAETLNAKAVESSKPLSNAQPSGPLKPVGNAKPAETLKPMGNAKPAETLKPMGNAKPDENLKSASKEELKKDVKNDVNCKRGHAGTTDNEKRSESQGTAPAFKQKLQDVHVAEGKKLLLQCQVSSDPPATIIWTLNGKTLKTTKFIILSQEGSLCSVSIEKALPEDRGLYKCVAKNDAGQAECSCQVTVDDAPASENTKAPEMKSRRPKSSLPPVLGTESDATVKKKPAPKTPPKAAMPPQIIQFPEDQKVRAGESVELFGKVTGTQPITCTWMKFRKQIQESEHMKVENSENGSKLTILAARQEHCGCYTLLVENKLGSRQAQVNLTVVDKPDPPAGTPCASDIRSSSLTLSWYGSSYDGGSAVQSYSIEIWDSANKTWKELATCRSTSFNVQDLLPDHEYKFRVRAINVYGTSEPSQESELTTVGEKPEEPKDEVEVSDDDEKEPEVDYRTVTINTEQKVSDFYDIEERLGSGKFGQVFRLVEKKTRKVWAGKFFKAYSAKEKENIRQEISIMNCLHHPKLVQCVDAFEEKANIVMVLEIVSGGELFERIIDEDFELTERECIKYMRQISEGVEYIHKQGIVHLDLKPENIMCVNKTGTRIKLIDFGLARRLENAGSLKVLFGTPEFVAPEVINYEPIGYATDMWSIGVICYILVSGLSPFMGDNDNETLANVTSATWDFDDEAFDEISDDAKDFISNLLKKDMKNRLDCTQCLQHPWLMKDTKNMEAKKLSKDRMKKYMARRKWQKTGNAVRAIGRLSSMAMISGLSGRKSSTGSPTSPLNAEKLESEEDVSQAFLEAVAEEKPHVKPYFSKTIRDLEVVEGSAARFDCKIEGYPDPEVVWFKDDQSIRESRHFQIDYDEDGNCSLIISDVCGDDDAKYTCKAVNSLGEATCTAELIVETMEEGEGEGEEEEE
Dual specificity mitogen-activated protein kinase kinase 1 (Homo sapiens), sequence (Q02750 whole entry): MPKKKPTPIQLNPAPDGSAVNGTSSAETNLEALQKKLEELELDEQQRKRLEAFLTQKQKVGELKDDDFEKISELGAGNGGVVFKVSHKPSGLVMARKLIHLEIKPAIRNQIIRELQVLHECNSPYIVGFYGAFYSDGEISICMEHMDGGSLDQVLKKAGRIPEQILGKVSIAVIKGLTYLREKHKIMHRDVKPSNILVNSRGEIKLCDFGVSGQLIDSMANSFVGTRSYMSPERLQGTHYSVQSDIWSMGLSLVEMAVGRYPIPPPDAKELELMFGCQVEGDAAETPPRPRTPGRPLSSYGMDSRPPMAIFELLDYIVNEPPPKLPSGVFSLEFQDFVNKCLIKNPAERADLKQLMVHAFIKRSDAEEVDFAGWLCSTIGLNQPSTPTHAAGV
Maternal embryonic leucine zipper kinase (Homo sapiens), sequence (Q14680 whole entry, looked up): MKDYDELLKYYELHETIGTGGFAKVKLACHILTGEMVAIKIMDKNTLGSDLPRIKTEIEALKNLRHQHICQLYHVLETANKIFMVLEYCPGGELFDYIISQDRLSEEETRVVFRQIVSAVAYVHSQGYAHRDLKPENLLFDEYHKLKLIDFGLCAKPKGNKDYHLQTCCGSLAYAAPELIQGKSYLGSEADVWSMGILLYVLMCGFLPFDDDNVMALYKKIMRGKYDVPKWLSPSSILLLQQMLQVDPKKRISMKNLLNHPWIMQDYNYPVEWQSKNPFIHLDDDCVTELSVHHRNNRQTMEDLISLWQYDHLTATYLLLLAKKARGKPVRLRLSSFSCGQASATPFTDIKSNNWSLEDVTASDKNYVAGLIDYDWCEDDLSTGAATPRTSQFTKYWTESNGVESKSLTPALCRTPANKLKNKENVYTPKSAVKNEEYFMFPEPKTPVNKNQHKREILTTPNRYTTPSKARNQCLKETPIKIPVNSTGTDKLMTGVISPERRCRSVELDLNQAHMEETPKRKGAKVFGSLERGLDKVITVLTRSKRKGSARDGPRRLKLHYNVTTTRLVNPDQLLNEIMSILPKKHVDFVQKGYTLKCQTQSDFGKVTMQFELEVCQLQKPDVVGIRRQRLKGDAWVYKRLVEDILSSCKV
Serine/threonine-protein kinase MARK1 (Homo sapiens), sequence (Q9P0L2 whole entry, looked up): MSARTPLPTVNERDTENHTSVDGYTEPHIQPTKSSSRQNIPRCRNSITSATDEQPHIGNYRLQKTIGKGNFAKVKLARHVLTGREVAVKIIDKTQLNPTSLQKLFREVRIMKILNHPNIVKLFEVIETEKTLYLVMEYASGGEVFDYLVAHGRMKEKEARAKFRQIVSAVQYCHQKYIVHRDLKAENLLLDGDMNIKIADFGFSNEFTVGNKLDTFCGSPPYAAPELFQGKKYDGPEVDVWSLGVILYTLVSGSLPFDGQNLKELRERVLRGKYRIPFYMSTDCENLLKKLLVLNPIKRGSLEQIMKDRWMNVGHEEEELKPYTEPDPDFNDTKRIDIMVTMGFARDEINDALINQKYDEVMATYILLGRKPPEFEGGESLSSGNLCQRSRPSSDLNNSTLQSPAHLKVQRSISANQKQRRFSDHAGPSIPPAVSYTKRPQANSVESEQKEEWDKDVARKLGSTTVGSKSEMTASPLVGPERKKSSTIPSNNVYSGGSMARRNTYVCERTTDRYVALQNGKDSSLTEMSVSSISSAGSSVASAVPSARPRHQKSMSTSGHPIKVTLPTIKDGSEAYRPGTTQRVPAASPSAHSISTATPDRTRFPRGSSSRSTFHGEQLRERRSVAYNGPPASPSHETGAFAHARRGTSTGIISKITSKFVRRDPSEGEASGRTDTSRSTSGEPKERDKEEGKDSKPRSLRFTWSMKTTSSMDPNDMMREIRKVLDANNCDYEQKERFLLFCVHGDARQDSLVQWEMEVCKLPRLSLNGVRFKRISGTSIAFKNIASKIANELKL
MAP kinase-activated protein kinase 3 (Homo sapiens), sequence (Q16644 whole entry, looked up): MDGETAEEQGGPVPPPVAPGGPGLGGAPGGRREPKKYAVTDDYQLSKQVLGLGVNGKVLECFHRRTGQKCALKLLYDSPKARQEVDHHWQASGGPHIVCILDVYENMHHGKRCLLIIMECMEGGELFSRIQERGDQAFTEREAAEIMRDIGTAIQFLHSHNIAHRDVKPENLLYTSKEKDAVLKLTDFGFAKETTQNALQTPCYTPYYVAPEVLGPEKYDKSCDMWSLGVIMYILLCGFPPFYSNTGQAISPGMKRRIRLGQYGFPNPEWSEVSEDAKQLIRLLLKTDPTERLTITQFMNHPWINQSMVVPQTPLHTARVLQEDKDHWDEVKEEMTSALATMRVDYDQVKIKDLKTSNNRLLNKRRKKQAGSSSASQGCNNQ
MAP kinase-activated protein kinase 2 (Homo sapiens), sequence (P49137 whole entry, looked up): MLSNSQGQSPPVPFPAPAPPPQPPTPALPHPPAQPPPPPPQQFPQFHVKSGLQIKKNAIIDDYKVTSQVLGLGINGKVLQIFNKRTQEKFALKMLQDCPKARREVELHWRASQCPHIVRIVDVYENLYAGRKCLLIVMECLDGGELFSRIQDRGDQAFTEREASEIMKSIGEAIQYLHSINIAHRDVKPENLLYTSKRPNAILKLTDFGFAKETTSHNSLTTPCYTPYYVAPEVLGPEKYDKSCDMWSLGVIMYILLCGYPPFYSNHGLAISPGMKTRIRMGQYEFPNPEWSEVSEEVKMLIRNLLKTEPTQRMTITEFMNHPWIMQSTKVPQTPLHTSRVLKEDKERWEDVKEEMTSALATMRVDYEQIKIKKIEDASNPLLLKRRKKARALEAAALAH

| SMILES | residual activity [1] | residual activity [2] | residual activity [3] | residual activity [4] | residual activity [5] | residual activity [6] | residual activity [7] | residual activity [8] | residual activity [9] | residual activity [10] | residual activity [11] | residual activity [12] | residual activity [13] | residual activity [14] | residual activity [15] | residual activity [16] | residual activity [17] | residual activity [18] | residual activity [19] | residual activity [20] |
| --- | --- | --- | --- | --- | --- | --- | --- | --- | --- | --- | --- | --- | --- | --- | --- | --- | --- | --- | --- | --- |
| Cc1ccc(S(=O)(=O)/C=C/C#N)cc1 | 74% | 85% | 90% | 89% | 105% | 95% | 96% | 100% | 111% | 104% | 124% | 94% | 93% | 77% | 95% | 85% | 97% | 97% | 86% | 95% |
| Cn1cnc2cc3c(Nc4cccc(Br)c4)ncnc3cc21 | 94% | 87% | 102% | 94% | 91% | 88% | 92% | 103% | 103% | 75% | 83% | 74% | 96% | 74% | 74% | 94% | 64% | 40% | 105% | 87% |
| COc1cccc(-c2cc(=O)c3ccccc3o2)c1N | 78% | 97% | 87% | 85% | 103% | 111% | 109% | 113% | 98% | 96% | 138% | 77% | 106% | 84% | 107% | 77% | 111% | 96% | 118% | 96% |
| CC#CC(=O)Nc1cc2c(Nc3ccc(F)c(Cl)c3)ncnc2cn1 | 92% | 96% | 87% | 83% | 111% | 103% | 76% | 99% | 96% | 91% | 77% | 140% | 97% | 90% | 73% | 110% | 98% | 100% | 98% | 87% |
| N#C/C(=C(\N)Sc1ccc(N)cc1)c1ccccc1C(F)(F)F | 69% | 88% | 72% | 54% | 104% | 101% | 67% | 62% | 106% | 91% | 93% | 83% | 88% | 96% | 95% | 75% | 93% | 89% | 107% | 94% |
| CO[C@H]1C[C@@H]2CC[C@@H](C)[C@@](O)(O2)C(=O)C(=O)N2CCCC[C@H]2C(=O)O[C@H]([C@H](C)C[C@@H]2CC[C@@H](O)[C@H](OC)C2)CC(=O)[C@H](C)/C=C(\C)[C@@H](O)[C@@H](OC)C(=O)[C@H](C)C[C@H](C)/C=C/C=C/C=C/1C | 115% | 133% | 78% | 71% | 132% | 97% | 88% | 97% | 81% | 74% | 93% | 82% | 102% | 102% | 75% | 101% | 91% | 106% | 118% | 146% |
| Ic1cccc(CSc2nnc(-c3ccncc3)o2)c1 | 67% | 82% | 4% | 5% | 69% | 77% | 24% | 13% | 98% | 95% | 100% | 77% | 70% | 94% | 84% | 68% | 90% | 88% | 123% | 87% |
